Data from PubChem BioAssay.
For some assays here: Potency and affinity values are given separately. The source made the active and inactive calls.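 The calls were made as follows, unless noted: active = signal rise over 3 SD above mean of control wells given weak agonist, in both repeats and first screen; inactive = the rest.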

How the values were obtained:
[1] = test system: TRPC4 beta (transient receptor potential cation channel C4), mouse; test: TRPC4 cation channel opening, retest – cell-based, Fluo4 calcium, HEK293 TRPC4beta/mu-opioid, duplicates, 10 µM, confirmation (AID 2426;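 active = fluorescence ratio normalized to control raised more than 50% in primary screen plus both repeat runs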;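 as to activation: percent rise of integrated ratio over buffer wells lacking compound which define 0%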); conditions: Fluo4 calcium fluorescence, at 10 µM; stronger effect = higher value
[2] = test system: transient receptor potential cation channel C4 beta (TRPC4), mouse; test: TRPC4 cation channel opening, second retest – cell-based, second round, Fluo4, HEK293 TRPC4beta/mu-opioid, 1 µM, confirmation (AID 2461;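 active = primary screen active and over 50% activation in each of two duplicate runs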;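 as to activation: 0% = wells without test compound as baseline of integrated fluorescence ratio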); conditions: Fluo4 calcium fluorescence, at 1 µM; stronger effect = higher value
[3] = test system: TRPC4 (transient receptor potential cation channel C4 beta), mouse; test: potentiation of DAMGO EC20 TRPC4 response – cell-based, second round, Fluo-4, HEK293 TRPC4beta/mu-opioid, 1 µM, confirmation (AID 2554;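 active = primary screen hit whose fluorescence ratio, in both repeats, exceeds the weak agonist control mean by 3 SD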); conditions: DAMGO EC20, Fluo-4 calcium flux, at 1 µM; stronger effect = higher value
[4] = test system: TRPC4 beta (transient receptor potential cation channel C4), mouse; test: potentiation of DAMGO EC20 TRPC4 response – cell-based, Fluo-4, HEK293 TRPC4beta/mu-opioid, confirmation (AID 2555;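 active = primary screen hit whose calcium fluorescence ratio, in both repeats, exceeds the weak agonist control mean by 3 SD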); conditions: DAMGO EC20, Fluo-4 calcium flux, at 10 µM; stronger effect = higher value
[5] = biological target: Short transient receptor potential channel 4 (Mus musculus) (UniProt Q9QUQ5); test: blockers of DAMGO-evoked TRPC4 calcium flux – cell-based, Fluo4, HEK293 TRPC4beta/mu-opioid, confirmation (AID 2636;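 active = calcium signal cut by more than 3 SD below the full-agonist control yet still positive, in both repeats and the earlier primary screen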); conditions: at 10 µM; stronger effect = higher value
Short transient receptor potential channel 4 (Mus musculus), sequence (Q9QUQ5 whole entry, looked up): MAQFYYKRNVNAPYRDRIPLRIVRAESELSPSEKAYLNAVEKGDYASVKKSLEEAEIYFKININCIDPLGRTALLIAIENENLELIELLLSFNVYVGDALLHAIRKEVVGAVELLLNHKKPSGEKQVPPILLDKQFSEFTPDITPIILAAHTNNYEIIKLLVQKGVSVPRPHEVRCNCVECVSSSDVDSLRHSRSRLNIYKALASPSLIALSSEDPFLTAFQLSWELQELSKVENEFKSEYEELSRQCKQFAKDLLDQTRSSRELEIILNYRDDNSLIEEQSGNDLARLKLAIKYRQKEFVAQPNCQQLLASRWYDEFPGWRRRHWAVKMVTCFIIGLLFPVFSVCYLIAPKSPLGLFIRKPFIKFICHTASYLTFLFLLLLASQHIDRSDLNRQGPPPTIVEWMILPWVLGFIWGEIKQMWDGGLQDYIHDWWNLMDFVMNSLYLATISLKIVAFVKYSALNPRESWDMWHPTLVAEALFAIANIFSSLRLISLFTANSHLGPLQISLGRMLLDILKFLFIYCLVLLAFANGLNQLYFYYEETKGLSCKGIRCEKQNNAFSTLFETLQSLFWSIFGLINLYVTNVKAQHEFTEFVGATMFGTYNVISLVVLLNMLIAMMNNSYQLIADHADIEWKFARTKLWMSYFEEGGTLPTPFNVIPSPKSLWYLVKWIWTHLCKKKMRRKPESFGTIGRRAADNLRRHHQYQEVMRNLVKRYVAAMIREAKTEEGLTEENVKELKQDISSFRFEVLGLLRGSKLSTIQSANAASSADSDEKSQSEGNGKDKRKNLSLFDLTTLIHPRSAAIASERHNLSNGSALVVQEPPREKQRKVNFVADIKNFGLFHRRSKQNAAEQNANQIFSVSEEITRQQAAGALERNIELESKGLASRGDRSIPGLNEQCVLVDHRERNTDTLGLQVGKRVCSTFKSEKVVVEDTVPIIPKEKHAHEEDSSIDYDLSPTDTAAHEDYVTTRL

[6] = biological target: Short transient receptor potential channel 4 (Mus musculus) (UniProt Q9QUQ5); test: blockers of DAMGO-evoked TRPC4 calcium flux – cell-based, second round, Fluo4, HEK293 TRPC4beta/mu-opioid, 1 µM, confirmation (AID 2637;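 active = calcium signal ratio cut to more than 3 SD under the fully stimulated control mean yet still positive, in both repeats and the primary screen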;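 as to inhibition: percent of integrated ratio relative to wells lacking test compound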); conditions: at 1 µM; stronger effect = higher value
[7] = biological target: Short transient receptor potential channel 4 (Mus musculus) (UniProt Q9QUQ5); test: potentiation of DAMGO-evoked TRPC4 calcium signal – cell-based, HEK293 TRPC4/mu-opioid, Fluo-4 calcium, EC20 DAMGO, dose response (AID 434941;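 active = earlier screen potentiator hit that boosts the TRPC4 ion channel at some dose, with a dose response; inactive = no potentiation, no dose response, or not a prior hit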;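 also: calcium entry triggered by an EC20 dose of DAMGO at the co-expressed mu-opioid receptor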)
[8] = biological target: Short transient receptor potential channel 4 (Mus musculus) (UniProt Q9QUQ5); test: block of DAMGO-driven TRPC4 calcium entry – cell-based, HEK293 TRPC4/mu-opioid, Fluo-4 calcium, dose response (AID 434942;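 active = primary screen inhibitor hit that blocks the TRPC4 channel at some tested dose, yielding a dose curve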)
[9] = biological target: Short transient receptor potential channel 6 (Mus musculus) (UniProt Q61143); test: TRPC6 blockade by TRPC4 inhibitor hits – cell-based, HEK293, membrane potential dye, duplicate, selectivity assay for TRPC4 inhibitor project, confirmation (AID 434948;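 active = active in primary screen and both duplicates, each dropping signal beyond three positive-control SD with fluorescence still positive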); conditions: HEK293 TRPC6, membrane potential dye fluorescence, at 10 µM, stimulated with maximal-effect acetylcholine; stronger effect = higher value
Short transient receptor potential channel 6 (Mus musculus), sequence (Q61143 whole entry, looked up): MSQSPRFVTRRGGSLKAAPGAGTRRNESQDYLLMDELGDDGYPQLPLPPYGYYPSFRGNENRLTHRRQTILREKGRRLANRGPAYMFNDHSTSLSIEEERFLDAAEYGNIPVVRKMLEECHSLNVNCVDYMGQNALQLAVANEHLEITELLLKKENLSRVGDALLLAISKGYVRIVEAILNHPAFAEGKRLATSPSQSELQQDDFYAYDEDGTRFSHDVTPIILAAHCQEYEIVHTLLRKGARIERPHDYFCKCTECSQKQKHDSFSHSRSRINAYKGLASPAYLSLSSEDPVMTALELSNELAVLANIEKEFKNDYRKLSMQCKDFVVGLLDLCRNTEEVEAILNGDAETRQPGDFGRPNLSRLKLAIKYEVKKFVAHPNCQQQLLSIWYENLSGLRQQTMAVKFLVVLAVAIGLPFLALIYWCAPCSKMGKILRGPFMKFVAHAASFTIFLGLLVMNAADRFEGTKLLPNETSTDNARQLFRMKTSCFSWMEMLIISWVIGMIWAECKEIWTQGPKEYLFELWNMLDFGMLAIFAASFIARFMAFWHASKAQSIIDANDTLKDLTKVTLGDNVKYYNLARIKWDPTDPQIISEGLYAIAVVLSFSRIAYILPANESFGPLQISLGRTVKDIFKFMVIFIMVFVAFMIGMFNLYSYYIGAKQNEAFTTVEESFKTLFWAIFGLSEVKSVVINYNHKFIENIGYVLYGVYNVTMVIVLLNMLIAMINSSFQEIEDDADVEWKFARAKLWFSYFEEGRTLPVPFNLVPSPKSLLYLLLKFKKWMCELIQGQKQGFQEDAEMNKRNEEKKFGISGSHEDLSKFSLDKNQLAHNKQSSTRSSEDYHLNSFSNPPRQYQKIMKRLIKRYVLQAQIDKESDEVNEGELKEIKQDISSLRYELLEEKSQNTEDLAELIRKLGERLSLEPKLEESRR

[10] = biological target: Short transient receptor potential channel 6 (Mus musculus) (UniProt Q61143); test: TRPC6 opening by TRPC4 activator hits – cell-based, HEK293, membrane potential dye, duplicate, selectivity assay for TRPC4 activator project, confirmation (AID 434950;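 active = membrane potential signal rise above negative control mean plus 3 SD in both duplicates, also active in the earlier TRPC4 screen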;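 as to activation: 0% = buffer only wells and 100% = acetylcholine maximal-effect wells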); conditions: HEK293 TRPC6, membrane potential fluorescence, at 10 µM; activation: stronger effect = higher value; outcome: activation
[11] = biological target: Short transient receptor potential channel 6 (Mus musculus) (UniProt Q61143); test: positive modulators of mouse TRPC6 channel – HEK293 cells, membrane potential dye, duplicate, selectivity assay for TRPC4 potentiator project, confirmation (AID 434952;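 active = compound raising the membrane signal above positive-control mean plus 3 SD in both repeats, and a primary screen hit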); conditions: HEK293 TRPC6, membrane potential dye fluorescence, at 10 µM, maximal acetylcholine added after compound; stronger effect = higher value
[12] = biological target: Short transient receptor potential channel 4 (Mus musculus) (UniProt Q9QUQ5); test: calcium flux activators in TRPC4/5HT1a cells, counter-screen for TRPC4 activator project, cell-based, second counter screen, HEK293 TRPC4/5HT1a, Fluo-4 (AID 434977;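 active = calcium signal rise above buffer-control mean plus 5 SD in both duplicates, and also a hit in the primary screen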;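 as to activation: plate controls were assay buffer for no effect and maximal serotonin response for full effect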); conditions: Fluo-4 calcium flux, at 10 µM; stronger effect = higher value
[13] = serotonin-gated TRPC4 signal block – cell-based, second counter screen, HEK293 TRPC4/5HT1a, Fluo-4, counter-screen for TRPC4 inhibitor project, confirmation (AID 434978;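 active = primary screen active whose calcium signal fell more than 3 SD beyond the full-serotonin control mean in both duplicate plates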;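 as to outcome: serotonin given first at submaximal then at maximal dose after compound preincubation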); conditions: Fluo-4 calcium flux, at 10 µM, serotonin added to trigger calcium flux; stronger effect = higher value
[14] = test system: TRPC4 (mouse), co-expressed with 5HT1a in HEK293; test: enhancement of serotonin-evoked TRPC4 response – cell-based, second counter screen, HEK293 TRPC4/5HT1a, Fluo-4, counter-screen for TRPC4 potentiator project, confirmation (AID 434979); conditions: Fluo-4 calcium flux, at 10 µM, serotonin added at its EC20 dose; stronger effect = higher value
[15] = nonspecific calcium rise without TRPC4 – cell-based, HEK293 mu-opioid receptor line, counter-screen for TRPC4 activator project, confirmation (AID 449723;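 active = hit in primary screen, with calcium signal over 5 SD above buffer well mean in both duplicates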;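 also: counter screen cells carry the mu-opioid receptor alone and lack TRPC4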); conditions: HEK293 mu-opioid cells, Fluo-4 calcium fluorescence, at 10 µM; stronger effect = higher value
[16] = nonspecific potentiation of DAMGO calcium response – cell-based, HEK293 mu-opioid receptor line, counter-screen for TRPC4 allosteric potentiator project, confirmation (AID 449724;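 active = calcium signal rise more than 3 SD above the low-dose agonist control mean, in both duplicate plates and the primary screen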); conditions: HEK293 mu-opioid receptor cells, Fluo-4 calcium flux, at 10 µM, compound added before EC20 DAMGO stimulus; stronger effect = higher value
[17] = nonspecific flux increase, KCNQ1-free cells – parental CHO cells, counter-screen for KCNQ1 potentiator project (AID 493006;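 active = duplicate-averaged activation above buffer control mean plus 5 SD of those controls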;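 as to activation: fluorescence ratio of max minus min over baseline after K+ and Tl+ depolarization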); conditions: parental CHO-K1 cells, FluxOR thallium flux, at 10 µM; stronger effect = higher value
[18] = biological target: Potassium voltage-gated channel subfamily KQT member 1 (Homo sapiens) (UniProt P51787); test: enhancement of KCNQ1 channel thallium flux – FluxOR thallium flux, CHO cells, duplicates, confirmation (AID 493007;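 active = potentiation averaged over duplicate wells exceeding buffer-only control mean by more than 3 SD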;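 as to outcome: cells depolarized by a potassium plus thallium sulfate stimulus after compound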;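 as to potentiation: 0% = buffer-only wells and 100% = R-L3 activator control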); conditions: KCNQ1 cell line, FluxOR thallium flux fluorescence, at 10 µM; stronger effect = higher value, % of reference activator effect, buffer zero
Potassium voltage-gated channel subfamily KQT member 1 (Homo sapiens), sequence (P51787 whole entry, looked up): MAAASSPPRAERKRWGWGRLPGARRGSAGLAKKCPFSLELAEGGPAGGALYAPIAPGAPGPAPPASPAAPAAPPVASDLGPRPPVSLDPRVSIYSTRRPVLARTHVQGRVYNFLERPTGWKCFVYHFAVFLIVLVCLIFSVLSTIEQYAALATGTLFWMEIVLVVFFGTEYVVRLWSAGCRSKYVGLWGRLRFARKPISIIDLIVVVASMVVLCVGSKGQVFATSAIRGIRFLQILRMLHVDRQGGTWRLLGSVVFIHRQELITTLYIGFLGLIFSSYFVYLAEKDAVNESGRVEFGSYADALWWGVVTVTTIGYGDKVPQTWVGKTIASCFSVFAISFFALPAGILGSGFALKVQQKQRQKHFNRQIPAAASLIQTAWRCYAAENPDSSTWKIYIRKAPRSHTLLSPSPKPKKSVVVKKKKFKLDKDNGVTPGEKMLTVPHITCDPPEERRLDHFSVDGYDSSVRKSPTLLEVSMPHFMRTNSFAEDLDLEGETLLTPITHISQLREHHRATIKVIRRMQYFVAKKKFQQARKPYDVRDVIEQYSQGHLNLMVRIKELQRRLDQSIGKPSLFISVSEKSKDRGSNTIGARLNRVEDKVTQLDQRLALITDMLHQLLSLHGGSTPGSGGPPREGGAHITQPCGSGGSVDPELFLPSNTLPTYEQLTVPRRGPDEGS

[19] = biological target: Potassium voltage-gated channel subfamily KQT member 1 (Homo sapiens) (UniProt P51787); test: KCNQ1 activators by electrophysiology – IonWorks patch clamp, KCNQ1-CHO cells, orthogonal assay for KCNQ1 potentiator project, confirmation (AID 493184;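 active = current rise at least 3 SD above the untreated control mean in each of two repeat wells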;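 as to current potentiation: percent change of the same well's current before compound addition so 0% = no change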); conditions: automated patch clamp current, at 10 µM; stronger effect = higher value
[20] = biological target: Potassium voltage-gated channel subfamily KQT member 2 (Rattus norvegicus) (UniProt O88943); test: KCNQ2 thallium flux enhancement – KCNQ2-CHO-K1 cells, selectivity assay for KCNQ1 potentiator project (AID 493009;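 active = mean duplicate potentiation above the buffer control mean plus 5 SD of buffer wells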;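 also: assay conditions were tuned for KCNQ1 rather than KCNQ2 modulators; signal is max minus min fluorescence divided by baseline after thallium stimulus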); conditions: FluxOR thallium flux fluorescence, at 10 µM; stronger effect = higher value, scaled: buffer 0, activator control 100
Potassium voltage-gated channel subfamily KQT member 2 (Rattus norvegicus), sequence (O88943 whole entry, looked up): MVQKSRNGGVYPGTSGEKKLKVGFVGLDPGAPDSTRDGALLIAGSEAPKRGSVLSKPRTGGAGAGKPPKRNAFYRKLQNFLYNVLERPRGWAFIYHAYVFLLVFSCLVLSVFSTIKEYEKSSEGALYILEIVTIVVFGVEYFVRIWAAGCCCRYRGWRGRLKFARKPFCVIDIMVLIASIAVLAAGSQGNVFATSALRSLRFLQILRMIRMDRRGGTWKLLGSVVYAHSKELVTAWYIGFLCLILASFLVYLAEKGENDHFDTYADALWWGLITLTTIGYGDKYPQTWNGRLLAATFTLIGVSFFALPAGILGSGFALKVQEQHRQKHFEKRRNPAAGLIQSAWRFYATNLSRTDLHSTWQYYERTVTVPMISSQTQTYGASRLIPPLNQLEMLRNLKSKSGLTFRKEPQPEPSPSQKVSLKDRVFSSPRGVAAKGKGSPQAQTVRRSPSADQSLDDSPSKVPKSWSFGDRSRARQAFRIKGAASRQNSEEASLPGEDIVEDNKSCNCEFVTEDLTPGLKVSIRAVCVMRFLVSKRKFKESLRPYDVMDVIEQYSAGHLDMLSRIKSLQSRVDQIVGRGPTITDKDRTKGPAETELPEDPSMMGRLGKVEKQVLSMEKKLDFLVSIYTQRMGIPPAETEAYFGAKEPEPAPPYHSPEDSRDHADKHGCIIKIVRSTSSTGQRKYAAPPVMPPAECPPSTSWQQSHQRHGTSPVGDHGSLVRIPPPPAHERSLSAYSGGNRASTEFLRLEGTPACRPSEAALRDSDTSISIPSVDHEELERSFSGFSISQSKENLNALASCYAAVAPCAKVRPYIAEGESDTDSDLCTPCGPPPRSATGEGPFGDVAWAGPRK

O=C(Nc1nnc(-c2cccs2)o1)c1cccc(C(F)(F)F)c1
inactive: outcome [2] | outcome [3] | outcome [4] | outcome [5] | outcome [6] | outcome [7] | outcome [8] | outcome [9] | outcome [10] | outcome [11] | outcome [13] | outcome [14] | outcome [16] | outcome [19]
active: activation [1] 151% | activation [12] 57.6% | activation [15] 29.9% | activation [17] 208% | potentiation [18] 50%

O=C(NC(=S)NNC(=O)c1ccco1)c1ccc(Br)cc1
active: activation [1] 149% | activation [10] 32.5% | activation [12] 22.9%
inactive: outcome [2] | outcome [3] | outcome [4] | outcome [5] | outcome [6] | outcome [7] | outcome [9] | outcome [11] | outcome [13] | outcome [14] | outcome [15] | outcome [16]

CCn1c(SCC(=O)c2cc(C)n(CC3CCCO3)c2C)nc2ccccc21 (centres undefined)
active: inhibition [5] 69% | activation [10] 65%
inactive: outcome [1] | outcome [2] | outcome [3] | outcome [4] | outcome [6] | outcome [7] | outcome [9] | outcome [11] | outcome [12] | outcome [13] | outcome [14] | outcome [15] | outcome [16]

O=c1c2cc(Br)ccc2nc(-c2ccc(Cl)cc2)n1O
inactive: outcome [2] | outcome [3] | outcome [4] | outcome [5] | outcome [6] | outcome [7] | outcome [8] | outcome [9] | outcome [10] | outcome [11] | outcome [13] | outcome [14] | outcome [16] | outcome [19]
active: activation [1] 268% | activation [12] 102% | activation [15] 31.7% | activation [17] 654% | potentiation [18] 354% | potentiation [20] 708%

Cc1onc(-c2ccccc2)c1C(=O)NNC(=S)NC(=O)/C=C/c1ccccc1
inactive: outcome [1] | outcome [2] | outcome [3] | outcome [4] | outcome [6] | outcome [7] | outcome [9] | outcome [11] | outcome [14] | outcome [16]
active: inhibition [5] 77% | activation [10] 32.5% | activation [12] 39.7% | inhibition [13] 19.2% | activation [15] 14.8%

COc1cccc(-c2nn(-c3ccccc3)cc2CN(C)C(C)c2ccncn2)c1 (centres undefined)
active: inhibition [5] 93% | activation [10] 41%
inactive: outcome [1] | outcome [2] | outcome [3] | outcome [4] | outcome [6] | outcome [7] | outcome [9] | outcome [11] | outcome [12] | outcome [13] | outcome [14] | outcome [15] | outcome [16]

CC(=O)Nc1ccc(C2(c3ccc(NC(C)=O)cc3)C(=O)Nc3ccccc32)cc1
inactive: outcome [1] | outcome [2] | outcome [3] | outcome [4] | outcome [7] | outcome [9] | outcome [11] | outcome [12] | outcome [13] | outcome [14] | outcome [15] | outcome [16]
active: inhibition [5] 83% | inhibition [6] 61% | activation [10] 30%

Cc1onc(-c2ccccc2)c1C(=O)NNC(=S)NC(=O)c1ccc(F)cc1
active: activation [1] 201% | activation [10] 27.5% | activation [12] 110% | activation [15] 58.7% | current potentiation [19] 16.2%
inactive: outcome [2] | outcome [3] | outcome [4] | outcome [5] | outcome [6] | outcome [7] | outcome [8] | outcome [9] | outcome [11] | outcome [13] | outcome [14] | outcome [16] | outcome [17] | outcome [18] | outcome [20]

COc1cccc(CNCc2ccccn2)c1OC
active: activation [2] 56% | activation [10] 40%
inactive: outcome [1] | outcome [3] | outcome [4] | outcome [5] | outcome [6] | outcome [7] | outcome [9] | outcome [11] | outcome [12] | outcome [13] | outcome [14] | outcome [15] | outcome [16]

Cc1ccc(OCC(=O)NNC(=S)NC(=O)C(C)(C)C)c(Br)c1
inactive: outcome [2] | outcome [3] | outcome [4] | outcome [5] | outcome [6] | outcome [7] | outcome [8] | outcome [9] | outcome [11] | outcome [13] | outcome [14] | outcome [16] | outcome [17] | outcome [19]
active: activation [1] 120% | activation [10] 24% | activation [12] 90.9% | activation [15] 19.6% | potentiation [18] 73% | potentiation [20] 158%

O=c1c2c(-c3ccccc3)csc2ncn1/N=C/c1cccc([N+](=O)[O-])c1O
inactive: outcome [1] | outcome [2] | outcome [3] | outcome [4] | outcome [7] | outcome [9] | outcome [10] | outcome [11] | outcome [14] | outcome [15] | outcome [16]
active: inhibition [5] 90% | inhibition [6] 39% | activation [12] 36.1% | inhibition [13] 27.2%

COc1ccc(C(CNC(=O)Cc2ccc3ccccc3c2)N(C)C)cc1 (centres undefined)
active: activation [1] 171% | activation [2] 88% | inhibition [6] 98% | activation [10] 55.5%
inactive: outcome [3] | outcome [4] | outcome [5] | outcome [7] | outcome [9] | outcome [11] | outcome [12] | outcome [13] | outcome [14] | outcome [15] | outcome [16]

Cc1cccc(C(=O)NC(=S)NNC(=O)c2ccccc2Cl)c1
active: activation [1] 201% | activation [10] 34% | activation [12] 138% | activation [15] 85.8% | potentiation [18] 50.5% | potentiation [20] 158%
inactive: outcome [2] | outcome [3] | outcome [4] | outcome [5] | outcome [6] | outcome [7] | outcome [8] | outcome [9] | outcome [11] | outcome [13] | outcome [14] | outcome [16] | outcome [17] | outcome [19]

COc1ccc(C(=O)NC(=S)NNC(=O)c2cccc(C)c2)cc1
active: activation [1] 142% | activation [10] 27% | activation [12] 133% | activation [15] 40.2% | potentiation [18] 128% | potentiation [20] 227%
inactive: outcome [2] | outcome [3] | outcome [4] | outcome [5] | outcome [6] | outcome [7] | outcome [8] | outcome [9] | outcome [11] | outcome [13] | outcome [14] | outcome [16] | outcome [17] | outcome [19]
